Source: PubChem (National Center for Advancing Translational Sciences (NCATS))
HCMV antiviral: blocks human cytomegalovirus replication; 410,000 tested, 4.5% active; HFF cells, HCMV-luciferase reporter, 72 h; active compounds read low; activity change, negative = inhibition, % at 57.5 µM; in the data active means activity change below about -60%; inconclusive means no clear call, values can overlap the other calls; inactive means above about -39%
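Two compound doses tested in HFFs infected with HCMV-luciferase, MOI 1 PFU/cell, 72 h at 37C. Lysate luminescence read with OneGlo; data normalized against buffer-only and 10uM Salinomycin inhibitor controls.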
VACV mCherry inh: vaccinia inhibition (mCherry reporter). Vaccinia virus mCherry reporter infection, fluorescence. Potency, µM (titrated, usually from 36.5 µM), for the others: at the top dose activity change, negative = inhibition, most hits filed as inhibitors. 310,000 tested, 0.63% active. AID 720579; calls by dose curve; tested in A549 cells; further: potency means the concentration at half of the fitted maximal effect; nearly all actives have a fitted effect of over 35% in size
Marburg entry inh: blocks Marburg virus binding to or entry into cells. Potency, µM (highest dose often 37.8 µM), for inactives: at the top dose activity change, negative = inhibition, usual class: inhibitors. Marburg virus pseudotyped entry inhibition, cell reporter. 300,000 tested, 1.8% active; calls by dose curve; tested in HEK293 cells; further: potency means the concentration at half of the fitted maximal effect
Vaccinia Venus: inhibitors of vaccinia virus (Venus reporter). Vaccinia virus Venus reporter expression, fluorescence. Potency, µM (series often up to 36.5 µM), without a hit: at the top dose activity change, negative = inhibition, usual class: inhibitors. 330,000 tested, 0.46% active; calls by dose curve; tested in A549 cells; further: potency means the concentration at half of the fitted maximal effect; nearly all actives have a fitted effect of over 30% in size
LASV entry inh: inhibitors of Lassa virus binding or cell entry. Lassa virus pseudotype entry inhibition, cell reporter. Potency, µM (highest dose often 37.9 µM), without a hit: top-dose activity change, negative = inhibition, actives largely listed as inhibitors. 300,000 tested, 1.2% active; calls by dose curve; tested in HEK293 cells; further: potency means the concentration at half of the fitted maximal effect; nearly all actives have a fitted effect of over 50% in size
HCV inhibitor: inhibitors of hepatitis C virus infection. Huh7.5.1 HCVcc-Cre infection, luciferase reporter, 44 h. Potency, µM (doses to about 41.8 µM), for inactives: top-dose activity change, negative = inhibition, actives largely listed as inhibitors. 340,000 tested, 3.4% active. AID 651820; active means well fitted inhibition curve with a large enough effect; inconclusive means small, poorly fitted or top-dose-only effect, or another doubt; inactive means no such curve, though single readings can be large or run the other way; further: potency means the concentration at half of the fitted maximal effect
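Luciferase read-out (15 sec integration) after a 15 min room-temperature substrate step quantifies HCVcc-Cre infection. Cells, 1,000 per well, had compound added 4 h post-plating, then virus at ~0.5 moi, and were cultured 44 h.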
Active calls of the source: *; i = inactive; u = inconclusive; x = not tested or not shown; + = active, no number; ! = not confirmed by another sample; [ ] = another dose, or the depositor's remark. This is a sample that favours compounds with a hit; in the whole collection about 7.8% have one here. On the % scale 0 is the no-effect control and ±100 the full control effect.

SMILES	HCMV antiviral	VACV mCherry inh	Marburg entry inh	Vaccinia Venus	LASV entry inh	HCV inhibitor
O=C1C(=C2SCCCS2)CC/C1=C\c1ccc(F)cc1	-91*	-13%	2.5µM*	-7%	1.1µM*	0%
OCC1OC(n2cnc3c(NCc4ccco4)ncnc32)C(O)C1O (stereo not given)	-81*	u	u	u	4.5µM*	u
O=C(NNC(=O)OCc1ccccc1)OCc1ccccc1	-99*	i	u	6%	u	16%
CCNc1nc(NC(C)C)nc(N(C#N)Cc2ccccc2)n1	55	x	-4%[46.1 µM]	u	8%	u
CCc1cccc(NC(=O)c2ccc3c(=O)n4nc(Nc5ccccc5OC)sc4nc3c2)c1	-88*	4µM*	x	4µM*	u	x
Cc1ccc(NC(=O)C2CCN(c3ncnc4sc(C)c(C)c34)CC2)cc1S(=O)(=O)N(C)C	u	i	u	-19%	-17%	10µM*
COc1ccc(C)cc1NC(=O)c1oc2ccc(S(=O)(=O)N3CCC4(CC3)OCCO4)cc2c1C	9	-4%	x	-5%	8%[46.1 µM]	x
CC(=O)Nc1cc(C(=O)N2CCN(C(=O)c3ccco3)CC2)cc2ncn(CCc3ccccn3)c12	x	-12%	x	-2%	x	x
CC(C)C[C@@H](COCc1ccc(Cl)cc1)N1CCN(C(=O)c2ccc(C(F)(F)F)cc2)CCC1=O	-2	2%	x	-9%	x	x
COc1ccc(Cn2ccnc2SCC(=O)NCc2ccccc2)cc1	68	-10%	x	-20%	-28%[46.1 µM]	x
COCc1c(C(=O)NC2CCCC2)cnn1-c1nccc(-c2cc(C)sc2C)n1	x	-11%	x	-6%	x	x
COc1ccc(Nc2cc3c(cn2)cc(-c2cccc(C(F)(F)F)c2)n3C)cc1	-17	x	x	x	x	x
O=C(CSc1nc2c([nH]c3ccccc32)c(=O)n1-c1cccc(C(F)(F)F)c1)N1CCc2ccccc21	34	-17%	x	-22%	-24%[46.1 µM]	x
CC1CCC(NC(=O)C2(C)CCC(=O)N2Cc2cccnc2)CC1 (stereo not given)	28	-13%	x	-5%	x	4%
CCOc1cc2c(cc1O)C(=NO)CC1C2CCC2(C)C(O)CCC12 (stereo not given)	-76*	u	u	u	u	u
Cc1ccc2[nH]nc(C(=O)N3CCOc4ccc(CN5CCc6sccc6C5)cc4C3)c2c1	x	13µM*	x	-20%	x	x
Nc1c(Cl)ncnc1N/N=C/c1ccccn1	-99*	2.2µM*	u	u	2.5µM*	u
O=C(NNC(=O)C1CCN(Cc2ccc(F)cc2Cl)CC1)Nc1ccc([N+](=O)[O-])cc1	-18	x	-3%	x	-17%	11µM*
CCOC(=O)N1CCN(C(=O)CS(=O)(=O)c2cn(Cc3ccccc3C)c3ccccc23)CC1	x	-11%	u	-5%	-19%	u
CCCCn1c(CN2CCN(c3ccccc3)CC2)nc2c1c(=O)n(C)c(=O)n2C	x	u	x	u	x	7.1µM*
Cc1ccc(C)c(N2CCN(C(=O)CN3C(=O)CSc4c3c(C)nn4-c3ccccc3)CC2)c1	-9	-4%	x	-7%	11%[46.1 µM]	x
COc1ccc(CCNc2nc(C)nc3c2oc2ccccc23)cc1OC	-67*	x	13µM*	u	13µM*	u
COc1ccc(C(C)=O)cc1COc1ccccc1[N+](=O)[O-]	11	i	-2%[46.1 µM]	-13%	-24%[46.1 µM]	6.3µM*
O=C(CCCN1C(=O)/C(=C/c2ccccc2)SC1=S)NCCCn1ccnc1	-98*	x	x	x	x	-17%
Cc1ccc(C(=O)NC2CCN(Cc3ccccc3)CC2)cc1S(=O)(=O)N1CCOCC1	u	-22%	-21%	-22%	-7%	u
SMILES	HCMV antiviral	VACV mCherry inh	Marburg entry inh	Vaccinia Venus	LASV entry inh	HCV inhibitor
Cn1cc(C(=O)N/N=C/c2ccc(Br)c([N+](=O)[O-])c2)c2ccccc21	u	-3%	-3%[46.1 µM]	-2%	0%	u
COC(=O)[C@](NC(=O)c1ccccc1)(Nc1nc(C)cs1)C(F)(F)F	x	x	4%	x	x	x
Cc1cccc(C#Cc2ccccc2)n1	-65*	-6%	u	-16%	u	1.1µM*
C=CCn1c(-c2cccs2)nc2nc3ccccc3nc21	57	x	8%	6%	2%	17%
COc1ccc(NC(=O)Nc2nnc(-c3ccncc3)s2)cc1	u	-5%	u	-18%	-26%[46.1 µM]	-13%
COc1cccc(C=NNC(=O)c2ccncc2)c1O	6	1.6µM*	u	u	u	u
CCOc1ccccc1NS(=O)(=O)c1ccc(-c2cnc(C3CC3)o2)cc1	+	-31%[7.34 µM]	x	-27%[7.34 µM]	u	u
CC(C)C12CN3CC(C(C)C)(CN(C1)C3c1ccc([N+](=O)[O-])o1)C2=O (stereo not given)	-72*	i	-1%[46.1 µM]	-8%	0%	8%
Cc1ccc(SCc2cc(=O)[nH]c(N3CCN(Cc4ccc5c(c4)OCO5)CC3)n2)cc1	-63*	x	3%[46.1 µM]	-8%	8%	0%
CCCn1c(Sc2nnnn2-c2ccccc2)n[nH]c1=O	-106*	x	-12%	x	-6%	1%
CCOC(=O)c1sc2nccc(N(C)C)c2c1N=CNOC	u	-18%	3%	-11%	8%	u
COC(=O)c1c(-c2ccc(SC)cc2)sc2ccc(OC)cc12	197	i	x	-23%	x	45%[8.37 µM]
N#Cc1ccccc1Cn1c(=O)n(CCCC(=O)NCc2ccc3c(c2)OCO3)c(=O)c2sccc21	u	-13%	8%[46.1 µM]	-10%	-8%[46.1 µM]	x
COC(=O)c1ccc(NCc2cc(O)ccc2O)cc1O	-7	-23%	u	2%	20µM*	u
Cc1ccc(C(=O)Nc2cccc(-c3nc(CNC(=O)c4cccc(C)c4C)c(C)o3)c2)s1	x	u	x	-24%	x	x
Cc1nnc(-c2ccc(C)c(-c3ccc(C(=O)NCc4ccc(Cl)cc4)cc3)c2)o1	x	x	x	x	0.63µM*	x
COc1cc(-c2ccno2)ccc1S(=O)(=O)N1CCN(c2cccc(Cl)c2)CC1	-21	-10%	x	1%	-29%[46.1 µM]	x
O=c1c2c3nc4ccccc4nc3n(-c3ccc4c(c3)OCCO4)c2ncn1C1CCCC1	-77*	-13%	u	-3%	u	6%
NC(=O)CC(NC(=O)Cc1ccc(Br)cc1)c1ccc(N2CCN(c3ccccn3)CC2)c([N+](=O)[O-])c1 (stereo not given)	-29	u	x	u	x	u
COc1cccc(OC)c1C(=O)NC(=S)Nc1ccc2c(c1)C(=O)N(C)C2=O	-15	u	u	-30%	5%	10%
FC(F)(F)c1cccc(CNC(=S)Nc2ccccc2)c1	-72*	i	-17%[46.1 µM]	-8%	0%	-4%
